Data from PubChem BioAssay (NCATS).
Results filed as inconclusive are left out. Calls of active or inactive are those of the source. Calls follow the shape of the dose curve; as a rule, active = well fitted inhibition curve with a large enough effect; inconclusive = small, poorly fitted or top-dose-only effect; inactive = flat fitted curve, though single readings scatter.

target: Dual specificity protein kinase CLK4 (Homo sapiens) (UniProt Q9HAZ1); assay: qHTS Assay for Inhibitors of CDC-like Kinase 4 (Kinase-Glo Assay) (AID 1770); conditions: recombinant Clk4, Kinase-Glo ATP depletion luminescence; series mostly up to 66.7 µM; also: nearly all actives have a fitted effect of over 65% in size
Sequence (Q9HAZ1 whole entry, looked up): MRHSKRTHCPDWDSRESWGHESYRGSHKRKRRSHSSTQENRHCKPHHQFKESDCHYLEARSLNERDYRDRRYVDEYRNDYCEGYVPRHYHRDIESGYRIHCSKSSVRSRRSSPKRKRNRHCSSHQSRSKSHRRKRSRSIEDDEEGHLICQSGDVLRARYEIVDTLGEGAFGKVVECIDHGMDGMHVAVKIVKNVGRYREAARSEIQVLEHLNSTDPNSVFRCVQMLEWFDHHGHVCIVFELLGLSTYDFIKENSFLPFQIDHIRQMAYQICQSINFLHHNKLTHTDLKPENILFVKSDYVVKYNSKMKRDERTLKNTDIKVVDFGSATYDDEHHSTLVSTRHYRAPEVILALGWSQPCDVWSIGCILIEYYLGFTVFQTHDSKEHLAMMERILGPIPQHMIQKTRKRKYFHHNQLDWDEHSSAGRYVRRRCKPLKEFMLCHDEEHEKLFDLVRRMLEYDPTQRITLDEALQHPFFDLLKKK
Outline: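 Readout: Kinase-Glo luminescence from ATP left after a 4.5 h room-temperature reaction of 25 nM Clk4 with 100 uM RS peptide and 1 uM ATP (final). Buffer: 25 mM Tris pH 7.5, 10 mM MgCl2.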
Potency is read from the fitted curve at half-maximal effect.

Potency, active:
Cc1noc(C)c1-c1nccc(N2CCOCC2)n1 14.1 µM
CNc1nc(-c2ccc3c(c2)OCO3)nc2ccccc12 14.1 µM
CC(=O)NCCNc1nc(-c2cccnc2)nc2ccccc12 25.1 µM
Cc1cccc(CNc2cc(-c3c(C)noc3C)ncn2)c1 15.8 µM
CCNc1ncc2ncc(=O)n(CCOC)c2n1 15.8 µM
COCCNc1nc(-c2ccccc2Cl)nc2ccccc12 15.8 µM
COc1ccc(CNc2ncnc3ccc(-c4cccnc4)cc23)c(OC)c1 14.1 µM
COc1ccc(-n2c(=O)cnc3cnc(OC)nc32)cc1 15.8 µM
c1csc(CNc2ncnc3ccc(-c4ccoc4)cc23)c1 0.251 µM
Cc1noc(C)c1-c1ccc2ncnc(N3CCN(C)CC3)c2c1 10 µM
COCCNc1ncnc2ccc(-c3cccc(OC)c3)cc12 0.708 µM

Potency, inactive:
O=c1c(-c2ccccc2)nc2cnc(Nc3ccccc3)nc2n1Cc1cccs1
c1csc(CNc2ccnc(-c3ccoc3)n2)c1
Cc1ccccc1-c1nccc(NCCN2CCOCC2)n1
CCNc1ncc2nc(-c3ccc(OC)cc3)c(=O)n(C[C@H]3CCCO3)c2n1
CCNc1ncc2nc(-c3ccccc3)c(=O)n(Cc3cccs3)c2n1
COc1cccc(-c2cncnc2N(C)Cc2ccco2)c1
CN(C)C(=O)c1ccc(-c2cncnc2NCCc2cnc[nH]2)cc1
Cc1cnc(CNc2ccnc(-c3ccccc3C(F)(F)F)n2)cn1
FC(F)(F)c1ccccc1-c1nccc(NCc2cccs2)n1
c1cncc(-c2cncnc2NC2CCNCC2)c1
c1ccc(Nc2cc(-c3ccoc3)ncn2)cc1
Cn1c(=O)c(-c2ccccc2)nc2cncnc21
CN(C)Cc1ccccc1-c1nc(N(C)C)c2ccccc2n1
CN(C)c1ncc2nc(-c3ccc(F)cc3)c(=O)n(C)c2n1
O=c1cnc2cnc(Oc3cccc(Cl)c3)nc2n1C[C@H]1CCCO1
O=c1c(-c2cc(F)cc(F)c2)nc2cnc(Nc3ccccc3)nc2n1C[C@H]1CCCO1
CCNc1ncc2nc(-c3ccc(F)cc3)c(=O)n(CCOC)c2n1
CCNc1ncc2nc(C)c(=O)n(CCC#N)c2n1
FC(F)(F)c1ccccc1-c1ccc2ncnc(NCc3cccnc3)c2c1
CCNc1ncc2nc(-c3cccs3)c(=O)n(C)c2n1
COc1ccc(-n2c(=O)c(-c3cccs3)nc3cnc(N(C)C)nc32)cc1
O=c1cnc2cncnc2n1Cc1ccccc1Cl
Cc1ccccc1-c1cc(Nc2ccccc2)ncn1
COc1ncc2nc(-c3ccccc3)c(=O)n(-c3ccccc3)c2n1
COc1ncc2nc(-c3ccc(F)cc3)c(=O)n(-c3ccccc3)c2n1
CN1CCN(c2ncc3ncc(=O)n(CCC#N)c3n2)CC1
Cc1noc(C)c1-c1cncnc1NCc1ccccc1
COc1cccc(Cn2c(=O)c(-c3ccc(F)cc3)nc3cnc(N(C)C)nc32)c1
FC(F)(F)c1ccccc1-c1nc(NCCN2CCOCC2)c2ccccc2n1

target: Dual specificity protein kinase CLK4 (Homo sapiens) (UniProt Q9HAZ1); assay: qHTS Assay for Inhibitors of CDC-like Kinase 4 (ADP-Glo Assay) (AID 1771); conditions: recombinant CLK4, ADP-Glo luminescence; series mostly up to 80 µM; also: nearly all actives have a fitted effect of over 70% in size
Outline: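 25 nM Clk4, 100 uM RS peptide, 1 uM ATP (final); 2 mM MgCl2, 0.5 mM EGTA, 2.5 mM DTT, 0.01% Triton X-100; 1 hr RT. ADP-Glo readout: ATP depletion 45 min, conversion/luciferase 30 min, luminescence.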

Potency, active:
Cc1noc(C)c1-c1nccc(N2CCOCC2)n1 14.1 µM
CNc1nc(-c2ccc3c(c2)OCO3)nc2ccccc12 28.2 µM
CC(=O)NCCNc1nc(-c2cccnc2)nc2ccccc12 14.1 µM
Cc1cccc(CNc2cc(-c3c(C)noc3C)ncn2)c1 15.8 µM
CCNc1ncc2ncc(=O)n(CCOC)c2n1 11.2 µM
COCCNc1nc(-c2ccccc2Cl)nc2ccccc12 8.91 µM
COc1ccc(CNc2ncnc3ccc(-c4cccnc4)cc23)c(OC)c1 14.1 µM
COc1ccc(-n2c(=O)cnc3cnc(OC)nc32)cc1 14.1 µM
c1csc(CNc2ncnc3ccc(-c4ccoc4)cc23)c1 0.355 µM
Cc1noc(C)c1-c1ccc2ncnc(N3CCN(C)CC3)c2c1 10 µM
COCCNc1ncnc2ccc(-c3cccc(OC)c3)cc12 0.562 µM

Potency, inactive:
O=c1c(-c2ccccc2)nc2cnc(Nc3ccccc3)nc2n1Cc1cccs1
CCNc1ncc2nc(-c3ccc(OC)cc3)c(=O)n(C[C@H]3CCCO3)c2n1
CCNc1ncc2nc(-c3ccccc3)c(=O)n(Cc3cccs3)c2n1
c1cncc(-c2cncnc2NC2CCNCC2)c1
c1ccc(Nc2cc(-c3ccoc3)ncn2)cc1
CN(C)c1ncc2nc(-c3ccc(F)cc3)c(=O)n(C)c2n1
O=c1cnc2cnc(Oc3cccc(Cl)c3)nc2n1C[C@H]1CCCO1
O=c1c(-c2cc(F)cc(F)c2)nc2cnc(Nc3ccccc3)nc2n1C[C@H]1CCCO1
CCNc1ncc2nc(-c3ccc(F)cc3)c(=O)n(CCOC)c2n1
CCNc1ncc2nc(-c3cccs3)c(=O)n(C)c2n1
COc1ncc2nc(-c3ccc(F)cc3)c(=O)n(-c3ccccc3)c2n1
CN1CCN(c2ncc3ncc(=O)n(CCC#N)c3n2)CC1
COc1cccc(Cn2c(=O)c(-c3ccc(F)cc3)nc3cnc(N(C)C)nc32)c1
